This is a sample that favours compounds with a hit; in the whole collection about 2.4% have one here.
Pol eta inh = blocks human DNA polymerase eta activity. AID 588591. 390,000 tested, 1.2% active. Potency, µM (doses to about 114 µM), for inactives: at the highest dose activity change, negative = inhibition, actives largely listed as inhibitors. recombinant Pol eta, fluorescent DNA replication assay; further: on the % scale 0 is the no-effect control and ±100 the full control effect
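Pol eta (10 nM) was preincubated with compounds for 15 min at room temperature, after which fluorescent replication substrate (50 nM final) was added to start the reaction. Fluorescence was read kinetically at 0 and 10 min.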
Pol kappa inh = blocks human DNA polymerase kappa activity; Q9UBT6; purified Pol kappa, fluorescent DNA synthesis assay, 10 min; Potency, µM (doses to about 107 µM), without a hit: top-dose activity, negative = inhibition, actives largely listed as inhibitors; 400,000 tested, 0.53% active; AID 588579; further: on the % scale 0 is the no-effect control and ±100 the full control effect
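Kinetic fluorescence screen: compound preincubated 15 min RT with 10 nM enzyme; 50 nM substrate (final) initiates; reads at 0/10 min.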
WRN inhibitor = blocks human WRN helicase; Q14191; WRN helicase unwinding, fluorescent forked duplex, kinetic; Potency, µM (highest dose often 114 µM), for inactives: at the highest dose activity change, negative = inhibition, hits mostly inhibitors; 360,000 tested, 0.46% active; AID 651768; further: on the % scale 0 is the no-effect control and ±100 the full control effect; nearly all actives have a fitted effect of over 55% in size
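Kinetic red-fluorescence monitoring (525/598 nm) tracks WRN helicase activity after 100 nM fluorophore-quencher forked duplex and 2 mM ATP are added to 20 nM enzyme pretreated 15 min at room temperature with compound.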
POLB inh = blocks human DNA polymerase beta activity; 340,000 tested, 1.3% active; AID 485314; Pol beta primer extension/strand displacement, fluorescence kinetic; Potency, µM (highest dose often 114 µM), without a hit: top-dose activity change, negative = inhibition, most hits filed as inhibitors; further: on the % scale 0 is the no-effect control and ±100 the full control effect
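Enzyme-only controls used 10 nM Pol beta; buffer lacking enzyme served as negative control. Compound preincubated 15 min, then 50 nM substrate added; 0 and 10 min reads at room temperature.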
POLI inh = inhibitors of human DNA polymerase iota; 390,000 tested, 1% active; Q9UNA4; Potency, µM (top dose mostly 115 µM), without a hit: at the top dose activity, negative = inhibition, actives largely listed as inhibitors; Pol iota fluorescent replication assay, 10 min
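Pol iota at 10 nM preincubated 15 min with compounds at room temperature; reaction started with fluorescent substrate, 50 nM final. Fluorescence read kinetically at 0 and 10 min; buffer-only wells as negative control.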
FEN1 inh = blocks human flap endonuclease 1; 390,000 tested, 0.35% active; P39748; Potency, µM (top dose mostly 114 µM), without a hit: top-dose activity change, negative = inhibition, hits mostly inhibitors; Recombinant FEN1 flap cleavage, fluorescence, 15 min; further: on the % scale 0 is the no-effect control and ±100 the full control effect; nearly all actives have a fitted effect of over 65% in size
Target sequence (P39748 whole entry, looked up): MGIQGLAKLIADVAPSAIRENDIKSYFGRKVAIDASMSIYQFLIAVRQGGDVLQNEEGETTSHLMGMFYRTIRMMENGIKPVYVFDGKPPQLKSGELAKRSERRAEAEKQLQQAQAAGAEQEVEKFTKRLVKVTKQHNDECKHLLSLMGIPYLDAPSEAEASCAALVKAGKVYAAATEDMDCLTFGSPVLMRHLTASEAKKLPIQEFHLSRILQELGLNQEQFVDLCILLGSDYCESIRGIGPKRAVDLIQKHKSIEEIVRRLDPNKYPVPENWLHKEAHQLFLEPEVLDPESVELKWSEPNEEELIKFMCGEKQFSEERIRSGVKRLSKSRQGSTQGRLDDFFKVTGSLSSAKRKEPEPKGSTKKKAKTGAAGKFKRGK
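Concentration–response screening of FEN1 (10 nM): 15 min compound preincubation at room temperature, reaction started with 50 nM substrate and read at 0 and 15 min. Corrected, normalized data were fitted by a four-parameter Hill equation.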
* = called active by the depositor; ? = inconclusive; / = not tested or not shown; ! = not active in a repeat; [ ] = remark or other dose. The call rests on the fitted dose curve; in most records, active means well fitted curve in the direction sought with a large enough effect; inconclusive means small, poorly fitted or top-dose-only effect, or another doubt; inactive means no such curve, though single readings can be large; an effect the other way counts as inactive or inconclusive. Potency means the concentration at half of the fitted maximal effect.

SMILES	Pol eta inh	Pol kappa inh	WRN inhibitor	POLB inh	POLI inh	FEN1 inh
COc1cc2nc(N3CCCN(C)CC3)nc(NC3CCCCC3)c2cc1OC	/	-2%	/	/	14%	?
CCCCC/C=C/C=C1/C(=O)C=C[C@@H]1C/C=C\CCCC(=O)O	/	3.2µM*!	/	/	/	/
O=c1c2c([nH]c3ccccc13)C(=C1CCCC1)CC2	20µM*	40µM*	50µM*	32µM*	?	-7%
NS(=O)(=O)c1ccc(NC(=S)NC(=O)c2ccc(Br)o2)cc1	-2%	-11%	9%[57.1 µM]	?	63%	6%
COc1ccc(CCNC(=O)Cn2nc(C)c3c(C)n(-c4ccccc4)nc3c2=O)c(OC)c1	-6%	0%	-13%	35%	?	18%
Oc1ccc(N=C/C=C/c2cccc(Br)c2)cc1-c1nc2ccccc2s1	?	-38%	?	13µM*	10µM*	-11%
COc1ccc(NC(=O)C(NS(=O)(=O)c2ccc3c(c2)CCCC(=O)N3)C(C)C)c(OC)c1 (stereo not given)	-5%	-8%	/	12%	18%	20%
CN(Cc1ccccc1)C(C(=O)NC1CCCCC1)c1ccc(Cl)cc1 (stereo not given)	-22%	-4%	/	2%	13%	10%
CCOc1ccc(NC2=CC(=O)C(=O)c3ccccc32)cc1	40µM*	-4%	-15%	/	35µM*	-18%
Cc1ccccc1NC(=O)C1Cc2ccccc2C(=O)O1 (stereo not given)	-9%	-6%	0%	-8%	6%	4%
CCOC(=O)C1=C(c2ccccc2)N=c2s/c(=C\c3ccco3)c(=O)n2C1c1cccs1 (stereo not given)	79µM*	?	?	10µM*	20µM*	-17%
COc1ccc(/C=C2/C(=O)N(Cc3ccccc3)N=C2C)cc1	-18%	-3%	-34%[57.1 µM]	70%	22µM*	1%
CCc1c(C)[nH]n(-c2ccc(Oc3ccccc3)c(S(=O)(=O)O)c2)c1=O	11µM*	35µM*	?	25µM*	18µM*	?
COC(=O)c1c(C)oc2ccc(N(C(=O)Oc3ccccc3)S(=O)(=O)c3ccc(Cl)c([N+](=O)[O-])c3)cc12	?	-21%	-13%	22µM*	45µM*	2%
C=C1CC[C@H](O)C/C1=C/C=C1\CCC[C@]2(C)C([C@H](C)CC[C@@H](O)C(C)(C)O)CC[C@@H]12 (stereo not given in full)	/	2%[19.4 µM]	/	/	/	/
CCC1CCCCN1C(=O)CSc1n[nH]c(-c2ccccc2)n1 (stereo not given)	-16%	1%[60.1 µM]	/	2%	24%	11%
CCC(C)NC(=O)c1ccc2nc(-c3ccco3)c(-c3ccco3)nc2c1 (stereo not given)	/	?	/	/	22µM*	?
O=C(CSc1ccc2nnc(-c3cccs3)n2n1)N1CCCC1	-14%	0%	-17%	45µM*	51%	8%
O=C(COc1ccc(/C=N/NC(=O)c2ccccc2Br)cc1)Nc1ccccc1	-12%	5%	10%	?	36%	-1%
CC1=C(C(=O)Nc2ccccc2)C(c2ccc(Cl)cc2)n2c(s/c(=C/c3cccc(OCC(=O)O)c3)c2=O)=N1 (stereo not given)	56µM*	-13%	?	79µM*	?	?
CCC(C)n1c(NC(=O)c2ccccc2)c(C#N)c2nc3ccccc3nc21 (stereo not given)	50µM*	?	-26%	40µM*	3.2µM*	?
CC(=O)Nc1ccc(NC(=O)CSc2ncnc3sc(C)c(C)c23)cc1	-3%	-1%	0%	-3%	98%	1%
Cc1cc(O)c(C=O)c2c1C(=O)Oc1c(C)c(O)c3c(c1O2)C(O)OC3=O (stereo not given)	/	10µM*	/	/	/	/
Cc1ccccc1-c1nc(CN2CCC(C(=O)NCc3ccc(F)cc3)CC2)c(C)o1	-13%	-3%	/	1%	13%	-10%
COc1ccc(-c2nc(C)c(CCNS(=O)(=O)c3cc(C)c(C)cc3C)s2)cc1	-7%	-6%[60.1 µM]	/	4%	-21%	-28%
SMILES	Pol eta inh	Pol kappa inh	WRN inhibitor	POLB inh	POLI inh	FEN1 inh
Cc1cccc(-n2c3nc(=O)[nH]c(=O)c-3cc3c(Cl)cccc32)c1C	-11%	-14%	/	-8%	-14%	-2%
CCc1nnc(NC(=O)CSc2nc(-c3ccccc3)cc(-c3ccc(F)cc3)c2C#N)s1	-13%	-11%	9%	15%	-11%	6%
Cc1ncc(CO)c2c1Oc1nc(-c3ccccc3)nc(SCC(=O)Nc3cccc(C(F)(F)F)c3)c1C2	?	-4%	/	35µM*	-15%	-2%
CC(NC(=O)c1cccc(S(=O)(=O)N(C)C)c1)C1CC2CCC1C2 (stereo not given)	8%	2%	12%	2%	19%	2%
CCOC(=O)COc1nc(-c2ccc(C)cc2)cc(-c2ccco2)c1C#N	-16%	-3%	-6%	0%	0%	-1%
O=C(CSc1nc(NS(=O)(=O)c2ccccc2)cc(=O)[nH]1)Nc1ccccc1C(F)(F)F	-3%	-4%	-10%[57.1 µM]	3%	4%	1%
Cc1[nH]n(-c2ccccc2)c(=O)c1C(c1cc(Cl)ccc1O)c1c(C)[nH]n(-c2ccccc2)c1=O	?	-9%	/	18%	?	?
COc1ccc(O)c(/C=N/NC(=O)c2ccc(N3CCCC3=O)cc2)c1	-11%	-45%	-16%	10µM*	?	-1%
C=C1C=C(C(F)F)n2ncc(C(=O)N3CCN(c4ccccc4)CC3)c2N1	/	4%	/	/	9%	-1%
Cc1ccc(SCC(c2ccccc2)N2CCN(C)CCC2=O)cc1 (stereo not given)	/	-1%	/	/	-9%	-11%
C(=C\c1ccnc2ccccc12)/c1ccc(N2CCOCC2)cc1	/	?	/	/	?	45µM*
Cc1cc(SCC(=O)N/N=C/c2ccc(O)c(O)c2O)c(C)cc1Br	?	?	50µM*	?	?	40µM*
COCCNc1cc(-c2ccccc2C)ncn1	/	32µM*	/	/	/	/
CC1=Nc2ccccc2/C1=C\c1nc(-c2ccc(C(F)(F)F)cc2)oc1O	55%	-13%	?	16%	8.9µM*	-9%
CCN(CC)S(=O)(=O)c1cc(NC(=O)c2ccc3c(c2)NC(=O)C(C)S3)ccc1C (stereo not given)	56µM*	-1%	-3%[11.6 µM]	/	-15%	-1%
COc1ccccc1OC(C)C(=O)Nc1cccc(-c2nc3ccccc3o2)c1 (stereo not given)	?	?	/	50µM*	89µM*	?
COc1cc(/C=C/C(=O)c2ccc3c(c2)OCO3)cc(Cl)c1O	40µM*	?	-3%[11.6 µM]	40µM*	20µM*	-3%
CCN(CC)C(=O)CC(c1ccc2c(c1)OCO2)c1c(OC)cc(OC)c2ccc(=O)oc12 (stereo not given)	35µM*	79µM*	-1%	50µM*	89µM*	-1%
CN(C)c1ccc(/C=C/c2ccnc3c(Cl)cccc23)cc1	/	-33%	/	/	-10%	-21%

Bioassay records from PubChem.
